From PubChem BioAssay (NCI)
About 83,000 compounds went through this panel and 20% of them were active in at least one assay; those are over-represented in the sample as a whole.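 96-well plates, one dose, 48 hours. Percent growth reported; active if below 10.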 A number with no mark means an inactive call. Calls of active or inactive are those of the source.

Assays:
Test in all cases: NCI-60 one-dose screen, 48 h (100 = growth as untreated, 0 = no growth, -100 = all killed)
Conditions in all cases: 10 µM unless noted
SR leukemia = tested on: SR leukemia
RPMI-8226 leukemia = tested on: RPMI-8226 leukemia
OVCAR-8 ovarian = tested on: OVCAR-8 ovarian
OVCAR-5 ovarian = tested on: OVCAR-5 ovarian
OVCAR-4 ovarian = tested on: OVCAR-4 ovarian
SK-OV-3 ovarian = tested on: SK-OV-3 ovarian
IGROV1 ovarian = tested on: IGROV1 ovarian
OVCAR-3 ovarian = tested on: OVCAR-3 ovarian
HS 578T breast = tested on: HS 578T breast
NCI/ADR-RES ovarian = tested on: NCI/ADR-RES ovarian

Row | Compound | growth (SR leukemia) | growth (RPMI-8226 leukemia) | growth (OVCAR-8 ovarian) | growth (OVCAR-5 ovarian) | growth (OVCAR-4 ovarian) | growth (SK-OV-3 ovarian) | growth (IGROV1 ovarian) | growth (OVCAR-3 ovarian) | growth (HS 578T breast) | growth (NCI/ADR-RES ovarian)
1 | COc1ccc(OC)c(-c2c(C#N)c(-c3cccs3)nc3c2c(-c2ccccc2)nn3-c2ccccc2)c1 | 106% | 106% | 101% | 103% | 111% | 93.2% | 99.2% | 114% | 87.7% | 107%
2 | CCOC(=O)c1c(C)c2c(n1C)CSc1cc(C(=O)c3ccccc3)c(=O)[nH]c1-2 | 88.3% [100 µM] | 82.3% [100 µM] | 106% [100 µM] | 95.8% [100 µM] | 92.4% [100 µM] | 99.4% [100 µM] | 104% [100 µM] | 108% [100 µM] | 90.8% [100 µM] | 91.6% [100 µM]
3 | O=C1N[C@@H]2NC(=[N+]3CCOCC3)N[C@@H]2N1 | 111% | 106% | 105% | 97.9% | 107% | 104% | 104% | 117% | 98.2% | 102%
4 | Cc1cc2c([nH]1)CSc1cc(S(=O)(=O)c3ccccc3)c(=O)[nH]c1-2 | 12.8% [100 µM] | 21.3% [100 µM] | 24.3% [100 µM] | 69.9% [100 µM] | 43.1% [100 µM] | 22% [100 µM] | 42.6% [100 µM] | -15.6% [100 µM] (active) | 47.5% [100 µM] | 15.7% [100 µM]
5 | CC(C)c1ccc(COCc2cc(CN3CCCC3)c(O)c3ncccc23)cc1 | -6.27% (active) | -21.4% (active) | -10.8% (active) | 32.8% | -6.36% (active) | -16.4% (active) | 9.42% (active) | -34.2% (active) | 41.6% | -51.2% (active)
6 | O=C(Cn1c2c(c3ccccc31)CCCC2)Nc1ccc(-c2nc3ccccc3s2)cc1 | 88.8% | 116% | 107% | 99.5% | 104% | 114% | 83.8% | 110% | 112% | 109%
7 | CCCCCCCCCCCCCCCCCCOc1ccccc1CC(=O)NCC[N+]1(C)CCCC1 | 23% | 52.7% | 49.7% | 22.9% | 42.5% | 77.4% | -21.5% (active) | 39% | 60.7% | 103%
8 | CC(C)CCNC(=O)Cn1cccc(NC(=O)OCc2ccccc2)c1=O | 107% | 92.6% | 104% | 127% | 98.7% | 101% | 112% | 107% | 103% | 93.9%
9 | O=Cc1ccc([N+](=O)[O-])s1 | 63.2% | 94.6% | 87.1% | 93.7% | 98.3% | 109% | 79.8% | 105% | 113% | 95.2%
10 | O=C(/C=C/c1cn(-c2ccccc2)nc1-c1ccc([N+](=O)[O-])cc1)c1ccc(Cl)cc1 | -22.6% (active) | 38.3% | 38.1% | 34.2% | -21.8% (active) | 66.5% | 48% | 10.6% | -12% (active) | 41.1%
11 | O=C1/C(=C/c2ccc(Cl)cc2)COc2ccc(O)cc21 | 5.45% (active) | -31.8% (active) | 77.8% | 88.7% | 84% | 132% | 78.6% | 75.5% | 83.1% | 88.7%
12 | CCCCC(=O)Nc1ncc(Cc2ccc(Cl)cc2)s1 | 33.5% | 86.2% | 84.9% | 73.9% | 80% | 79.1% | 66.5% | 68.3% | 72.9% | 48.4%
13 | Cc1ccc(CNc2ccc(Cl)cc2NCc2ccc(C)c(O)c2)cc1O | -33% (active) | 16% | 23.6% | 73.6% | 27.8% | 54.7% | 24.2% | 10.9% | 42.7% | 15.4%
14 | COc1cc(-c2nc3cc(Cl)c(Cl)cc3[nH]2)ccc1OCC(=O)N=Nc1c(O)[nH]c2ccc([N+](=O)[O-])cc12 | 23.9% | 101% | 69.3% | 105% | 71.7% | 77% | 87.1% | 36.1% | 68.2% | 109%
15 | O=C1CNC(c2ccccc2)C(c2ccccc2)N1 (stereo not given) | 106% | 75.2% | 98% | 86.5% | 89% | 107% | 93% | 107% | 86.1% | 81%
16 | CCOC(=O)C1=NN(c2ccccc2)C(=O)/C1=C\N1C(=O)CC(=O)NC1=S | 92.6% | 93.1% | 100% | 104% | 52.7% | 97.5% | 106% | 101% | 102% | 95.9%
